In PubChem BioAssay (NCATS):
Inconclusive results are not listed. Values without a mark were called inactive. Calls of active or inactive are those of the source. Calls come from the whole dose curve; as a rule, active = well fitted cell-killing curve with a large enough effect; inconclusive = small, poorly fitted or top-dose-only effect; inactive = no such curve, though single readings can be large or run the other way. Non-standard residues stand in square brackets, D forms with d. Residues, ends and D or L forms follow the SMILES beside them. *: point of attachment. Nva = CCC[C@H](N)C(=O)O; Cbz = O=C(OCc1ccccc1)*
Potency is the fitted concentration of half-maximal effect.

Assay: qHTS of pediatric cancer cell lines to identify multiple opportunities for drug repurposing: Primary screen for SJ-GBM2 cells (AID 1347091);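 for activity change, negative = cytotoxic: plate controls were DMSO neutral control for no effect and bortezomib for full effect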
Conditions: SJ-GBM2 viability, CellTiter-Glo luminescence, 48 h; series mostly up to 46 µM; activity change, negative = cytotoxic: at the top concentration
Procedure, shortened: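 Eight- or eleven-point concentration series, 48 h treatment at 37 degrees C in growth media; readout CellTiter-Glo luminescence. Potency and efficacy were taken from the concentration-response curves.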
In the case of `Cn1cc(C[C@@H](N)C(=O)O)c2ccccc21`, the “activity change, negative = cytotoxic” value is reported as 5.69% [at 16.1 µM]. For `C[C@H](CCC(=O)O)[C@H]1CCC2C3C[C@H](O)[C@@H]4C[C@H](O)CC[C@]4(C)C3CC[C@@]21C` (stereo not given in full), the “activity change, negative = cytotoxic” value was 2.99%. With `CCC[C@@H](C=O)NC(=O)[C@H](CC(C)C)NC(=O)[C@H](CC(C)C)NC(=O)OCc1ccccc1` (Cbz-Leu-Leu-[Nva]-aldehyde) the Potency was 296 nM (active). In the case of `CC(Oc1ccc(O)cc1)(P(=O)(O)O)P(=O)(O)O`, the “activity change, negative = cytotoxic” value is reported as 0.164%. With `N#Cc1cc(NC(=O)Nc2nnc(-c3ccncc3)s2)ccc1-c1cn[nH]c1` the “activity change, negative = cytotoxic” value was 0.845%. For `CC(=O)NC(CS)C(=O)O` (stereo not given), the “activity change, negative = cytotoxic” value was 5.58%. With `C[C@@H](Cc1cc2c(c(C(N)=O)c1)N(CCCO)CC2)NCCOc1ccccc1OCC(F)(F)F` the “activity change, negative = cytotoxic” value was 0.801%. For `COc1cc([C@@H]2c3cc4c(cc3[C@H](O)[C@H]3COC(=O)[C@@H]23)OCO4)cc(OC)c1OC`, the Potency was 66.2 nM (active). In the case of `CC(C)N1[N]C(=C2C=c3cc(O)ccc3=N2)c2c(N)ncnc21`, the Potency is reported as 93.5 nM (active). With `C=C1C(=O)O[C@H]2[C@@H]1CCC(C)=CCC[C@@]1(C)O[C@@H]21` the Potency was 8330 nM (active). For `O=C(CCCCCCC(=O)Nc1cccnc1)NO`, the Potency was 7430 nM (active). In the case of `CN(C)c1ccc(C(=O)NCCCCCCC(=O)NO)cc1`, the Potency is reported as 743 nM (active). For `O=C(CN1C(=O)C2(CCCC2)NC[C@H]1c1cc(F)cc(F)c1)Nc1ccc2c(c1)C[C@@]1(C2)C(=O)Nc2ncccc21`, the “activity change, negative = cytotoxic” value was 16.4%. In the case of `NC(=O)c1ncn([C@@H]2O[C@H](CO)[C@@H](O)[C@@H]2O)c1N`, the “activity change, negative = cytotoxic” value is reported as -18.5%. In the case of `Cc1cnc(Nc2ccc(CN3CCOCC3)cc2)nc1Nc1cccc(S(=O)(=O)NC(C)(C)C)c1`, the Potency is reported as 2960 nM (active). In the case of `CC(=O)NCC(=O)N1[C@H]2CC[C@H]1c1cc(Nc3ncc(C(F)(F)F)c(NC4CCC4)n3)ccc12`, the Potency is reported as 83.3 nM (active). With `OC[C@H]1OC(O)C[C@@H](O)[C@H]1O` (stereo not given in full) the “activity change, negative = cytotoxic” value was 24.2%. In the case of `CCCCCCCCCCCC(CC1OC(=O)C1CCCCCC)OC(=O)C(CC(C)C)NC=O` (stereo not given), the Potency is reported as 9350 nM (active). With `CC(=O)OCC(=O)[C@@]12N=C(C)O[C@H]1C[C@H]1[C@@H]3CCC4=CC(=O)C=C[C@]4(C)[C@@H]3[C@@H](O)C[C@@]12C` the “activity change, negative = cytotoxic” value was 11.7%. In the case of `CCCCOc1ccc(C(=O)Nc2ccc(F)cc2F)cc1`, the “activity change, negative = cytotoxic” value is reported as -9.34%.
